In all, about 65,000 compounds went through this assay and about 3,600 (5.5%) were called active. This is one part of a sample in which actives are shown more often than they occur.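 Rule for the calls: active = at 10 µM, mean starting fluorescence two-fold or more over control wells; inactive = the rest.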
assay: intrinsic fluorescence of library compounds, ex339/em460 – biochemical, MLSMR library, data from DPM-DC assay, artefact control, profiling panel (AID 709); conditions: compound autofluorescence, ex339/em460 nm, NADH buffer; at 10 µM; active compounds read high; 1 = no-compound wells, NADH background;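 note: signal is the first read of a kinetic run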

Row | SMILES | fluorescence fold increase
1 | O=c1cc(Cn2nnc(-c3ccc(Cl)cc3)n2)nc2sccn12 | 1.22 (inactive)
2 | Cc1nc2c(c(=O)n1Cc1ccco1)c1nc3ccccc3nc1n2Cc1ccccc1 | 2.65 (active)
3 | O=C(NC1CCCC1)c1ccc(Br)s1 | 1.08 (inactive)
4 | COc1ccc(C2C3=C(OC(C)=O)c4ccccc4C3=Nc3c2c(=O)n(C)c(=O)n3C)cc1 (stereo not given) | 1.09 (inactive)
5 | Cn1nnnc1SCc1cc(=O)[nH]c2ccccc12 | 1.06 (inactive)
6 | CCCCOc1ccc(-c2ncc(C(=O)OCC)c(N)n2)cc1 | 1.17 (inactive)
7 | CCOC(=O)c1cnc2sccn2c1=O | 3.33 (active)
8 | CCCCOc1ccccc1/C=c1/sc2nc(-c3oc4ccccc4c3C)nn2c1=O | 1.1 (inactive)
9 | Cc1ccc2c(c1)c1ncnc(N3CCc4ccccc4C3)c1n2C | 3.33 (active)
10 | Cc1ccc(S(=O)(=O)Nc2ccc3ncccc3c2)cc1 | 1.18 (inactive)
11 | N#Cc1c2c(c(N3CCN(CCO)CC3)n3c1nc1ccccc13)CCCC2 | 1.53 (inactive)
12 | O=S(=O)(NCCNS(=O)(=O)c1ccccc1)c1ccccc1 | 1.04 (inactive)
13 | NC(=O)CSc1oc(-c2cccs2)nc1S(=O)(=O)c1ccccc1 | 1.22 (inactive)
14 | COc1ccc(-c2c3c(=O)n(C)c(=O)n(C)c3cn2NC(C)=O)cc1 | 2.81 (active)
15 | CCc1ccc(NC(=O)CSc2nnc(-c3cnccn3)n2Cc2ccco2)cc1 | 1.06 (inactive)
16 | CSc1nc(N)c(C#N)c(-c2ccccc2Cl)c1C#N | 1.19 (inactive)
17 | O=C(Cn1c(=S)nc2ccccn21)N1CCc2ccccc2C1 | 1.17 (inactive)
18 | CCOc1ccc2nc(NC(=O)CSc3nc4c(c(=O)n(C)c(=O)n4C)n3CC)sc2c1 | 1.12 (inactive)
19 | CC(C)CNC(=O)C1CCCN(S(=O)(=O)c2ccc(-n3cnnn3)cc2)C1 (stereo not given) | 1.07 (inactive)
20 | C=CCN(CC=C)C(=O)CN1C(=O)c2ccccc2C1=O | 1.04 (inactive)
21 | CCCOP(=O)(c1ccc(N(C)C)cc1)C(O)c1cc(OC)c(OC)c(OC)c1 (stereo not given) | 1.13 (inactive)
22 | C=CCNc1nnc(C)c2ccccc12 | 1.09 (inactive)
23 | Cc1ccc(C(=O)OCC(=O)NCc2ccc3c(c2)OCO3)s1 | 0.99 (inactive)

Row | SMILES | fluorescence fold increase
24 | O=C(Nc1ccc(NC(=O)c2cccs2)cn1)c1ccco1 | 1.08 (inactive)
25 | CCc1nnc(NC(=O)c2cccs2)s1 | 1 (inactive)
26 | Cn1c(COc2ccc(Cl)cc2)nc2ccccc2c1=O | 1.18 (inactive)
27 | CCCCC(=O)Nc1ccc2c(c1)C(=O)NC2=O | 2.11 (active)
28 | CCOc1nc(-c2ccc(OC)cc2)ccc1-c1noc(-c2cc(OC)c(OC)c(OC)c2)n1 | 3.92 (active)
29 | CC(=O)Nc1cccc(-c2cnc3ccccc3n2)c1 | 1.09 (inactive)
30 | OCc1n[nH]c(CO)n1 | 1.04 (inactive)
31 | Cc1cc(C)n2nc(C(=O)Oc3ccc4c(c3)OCO4)nc2n1 | 1.15 (inactive)
32 | CC(C)C(c1nnnn1C1CCCC1)N1CCN(c2ccccc2F)CC1 (stereo not given) | 1.02 (inactive)
33 | CCOc1ccc2[nH]c(=O)c(CN(Cc3nnnn3Cc3ccccc3)CC3CCCO3)cc2c1 (stereo not given) | 2.24 (active)
34 | Cc1cc(C)nc(N2CCN(c3ncnc4c3oc3ccccc34)CC2)n1 | 1.27 (inactive)
35 | Cc1c(C(=O)Nc2ccccc2Cl)oc2ccc(S(=O)(=O)N3CCC4(CC3)OCCO4)cc12 | 3.37 (active)
36 | Cc1cccc2cc(C#N)c(N3CCCC3)nc12 | 1.58 (inactive)
37 | COc1ccc(CC(=O)Nc2ccc(-c3nnc(-c4ccccc4)o3)cc2)cc1 | 2.23 (active)
38 | O=C(Cn1nc(Cc2cccnc2)c2ccccc2c1=O)NCC1CCCO1 (stereo not given) | 1.03 (inactive)
39 | COc1cc(C(=O)Nc2nccs2)cc(OC)c1OC | 1.09 (inactive)
40 | CC1(C)Cc2c(C#N)c(SCc3nc4ccccc4[nH]3)nc(N3CCOCC3)c2CO1 | 1.39 (inactive)
41 | Cc1cc(C(=O)CC#N)c(C)n1CC(F)(F)F | 1.05 (inactive)
42 | CCOC(=O)c1ccn(-c2nc(-c3ccco3)cc(C(F)(F)F)n2)n1 | 2.09 (active)
43 | CC(C)(CNCC(O)c1ccccc1)N1CCOCC1 (stereo not given) | 1.05 (inactive)
44 | Cc1ccc(S(=O)(=O)NCC(=O)N(CC(=O)NC2CCCCC2)Cc2ccco2)cc1 | 1 (inactive)
45 | CCCOC(=O)c1cc2ccccc2oc1=O | 1.51 (inactive)
46 | COc1cc(C2C(C(=O)c3ccc(C)o3)=C(O)C(=O)N2Cc2cccnc2)ccc1O (stereo not given) | 1.02 (inactive)

Row | SMILES | fluorescence fold increase
47 | COc1ccc(CNC(=O)c2cc3c(=O)n4ccccc4nc3n(CC3CCCO3)c2=N)cc1 (stereo not given) | 1.91 (inactive)
48 | CCOC(=O)CC1=CC(=O)Nc2ccccc2N1 | 1.15 (inactive)
49 | CN(C)CCCn1c(N)c(C#N)c2nc(C#N)c(C#N)nc21 | 3.35 (active)
50 | CCCCn1nnnc1NCc1cc(OC)c(OC)c(OC)c1 | 1.07 (inactive)
51 | O=C(NCc1ccc(Cl)c(Cl)c1)c1cccnc1 | 0.91 (inactive)
52 | CCc1ccc(CCC(=O)Nc2ccc(S(N)(=O)=O)cc2)o1 | 1.08 (inactive)
53 | O=C(Nc1ccc(-c2nnc(-c3ccccc3)o2)cc1)C1CCCO1 (stereo not given) | 1.79 (inactive)
54 | CC(=O)Oc1cc2c(C(=O)NCCN3CCOCC3)c(C)oc2c2ccccc12 | 1.19 (inactive)
55 | CCc1cc(=O)oc2cc(C)cc(OC(C)C(=O)O)c12 (stereo not given) | 3.78 (active)
56 | COc1ccc(CCNC(=O)c2cc(-c3ccc4c(c3)OCO4)on2)cc1OC | 1.07 (inactive)
57 | CC1Cc2cc(/C(O)=C3\C(=O)C(=O)N(CCN4CCOCC4)C3c3ccccc3F)ccc2O1 (stereo not given) | 1.11 (inactive)
58 | COc1ccc(-c2noc(-c3cccc(OC)c3OC)n2)cc1OC | 1.12 (inactive)
59 | CCOC(=O)N1CCN(C(=O)c2nn(-c3ccc(C)cc3)c(=O)c3c2c2ccccc2n3C)CC1 | 2.21 (active)
60 | COc1ccc2nc(NC3=NCN(CC4CCCO4)CN3)nc(C)c2c1 (stereo not given) | 1.66 (inactive)
61 | Cc1cccc(N2CCN(Cc3c(C)n(C)n(-c4ccccc4)c3=O)CC2)c1C | 1.01 (inactive)
62 | Cc1cc(C(=O)O)c(S(C)(=O)=O)s1 | 1.04 (inactive)
63 | CCSc1nc(C)nc2c1oc1ccccc12 | 1.02 (inactive)
64 | COc1ccccc1-n1c(CNC(=O)c2ccccc2)nnc1SCC(=O)Nc1nnc(C)s1 | 1.12 (inactive)
65 | C=C(C)c1cccc(C(C)(C)NC(=O)N2CCN(c3ncccn3)CC2)c1 | 1.1 (inactive)
66 | CCOC(=O)c1nc(-c2ccc3c(c2)OCO3)[nH]c1C | 1.4 (inactive)
67 | COc1ccc(-c2[nH]nc3c2C(c2ccncc2)C(C#N)=C(N)O3)cc1 (stereo not given) | 1.04 (inactive)
68 | CCCOc1ccc(-c2nc(N)n[nH]2)cc1 | 1.14 (inactive)
69 | CCOC(=O)/C=c1\s/c(=C\c2ccccc2OC)c(=O)n1CC(=O)N1CCOCC1 | 1.14 (inactive)

Row | SMILES | fluorescence fold increase
70 | CC(C)(C)NC(=O)C(c1ccco1)N(Cc1ccc2c(c1)OCO2)C(=O)Cn1nnc2ccccc21 (stereo not given) | 1.1 (inactive)
71 | O=C(CN1C(=O)C2C3C=CC(C3)C2C1=O)NCCc1ccccc1Cl (stereo not given) | 1.05 (inactive)
72 | Cc1cc(NC(=O)c2cc(-c3cccs3)on2)nn1Cc1ccc(Cl)cc1 | 2.04 (active)
73 | COC(=O)C1=CN(C)C=C(C(=O)OC)C1c1ccc(Cl)cc1Cl | 2.14 (active)
74 | COc1ccc(-c2noc(COc3ccc(Cl)c(C)c3)n2)cc1 | 1.02 (inactive)
75 | Cc1cccc(NC(=O)CN2CCCN(S(=O)(=O)c3ccc(Br)s3)CC2)c1 | 1.1 (inactive)
76 | CCCc1nc(-c2ccccc2O)n(-c2ccccc2)n1 | 1.12 (inactive)
77 | CCOc1ccc(C2C(C(=O)NC)=C(C)Nc3nc4ccccc4n32)cc1OC (stereo not given) | 1.15 (inactive)
78 | COC(=O)c1cnn2c(C(F)(F)F)cc(-c3ccco3)nc12 | 2.46 (active)
79 | O=C1c2ccccc2C(O)N1Cc1ccccc1Cl (stereo not given) | 1.04 (inactive)
80 | O=C(Nc1ccc(S(=O)(=O)N2CCCCC2)cc1)c1cnccn1 | 1.14 (inactive)
81 | COc1cccc(-n2cc3c(c2-c2ccccc2)c(=O)n(C)c(=O)n3C)c1 | 2.35 (active)
82 | CCn1c(COc2ccccc2)nnc1SCC(=O)Nc1ccc2c(c1)OCCO2 | 1.12 (inactive)
83 | CCOC(=O)N1CCN(C(=O)c2ccc(S(=O)(=O)c3ccc(C)cc3)c(NC(C)=O)c2)CC1 | 1.2 (inactive)
84 | O=C(COc1ccc2c3c(c(=O)oc2c1)CCC3)NC1CCCCC1 | 2.13 (active)
85 | Fc1ccc(-c2ccc(-c3nn4c(-c5ccco5)nnc4s3)o2)cc1 | 1.49 (inactive)
86 | COCCNC(=S)c1ccc(OC)cc1 | 1.02 (inactive)
87 | Cc1ccc(S(=O)(=O)N2CCC(C(=O)N[C@@H](C)C(=O)NCCc3ccccc3)CC2)cc1 | 1.11 (inactive)
88 | O=C1C(C=NCC2CCCO2)=C(O)c2ccccc21 (stereo not given) | 1.09 (inactive)
89 | COc1ccc(-n2c(C)nc3c(cnn3-c3ccccc3)c2=O)cc1 | 1.1 (inactive)
90 | Cc1nc(NCCN)c(C#N)c2c1COC(C)(C)C2 | 1.92 (inactive)
91 | CC(=NCC1CCCO1)c1c(O)[nH]c(=O)[nH]c1=O (stereo not given) | 1.14 (inactive)
92 | Cc1noc(COc2ccccc2OCC(O)CNC(C)(C)C)n1 (stereo not given) | 1.04 (inactive)

Row | SMILES | fluorescence fold increase
93 | CN(C(=O)COc1ccccc1)c1nnc(-c2ccncc2)s1 | 5 (active)
94 | CCOc1cc(C(=S)N2CCOCC2)ccc1O | 1.04 (inactive)
95 | O=C(CSc1nnc(-c2ccccn2)n1-c1ccccc1)Nc1ccc2c(c1)OCO2 | 1.08 (inactive)
96 | CCOC(=O)c1cc(NC(=O)c2cccnc2)cc(C(=O)OCC)c1 | 1.12 (inactive)
97 | COC(=O)c1c(-c2ccc(C)cc2)csc1N | 1.09 (inactive)
98 | CC1(C)CC(=O)C=C(NCCCN2CCCC2=O)C1 | 1.11 (inactive)
99 | COc1cc(-n2c(C)nc3cc(C(=O)NCc4ccco4)ccc32)cc(OC)c1OC | 1.09 (inactive)
100 | COC(=O)C(C)Sc1ccc2nnc(-c3cccc(F)c3)n2n1 (stereo not given) | 2.06 (active)
101 | CC(=O)Oc1ccc2c(C)c(CC(C)O)c(=O)oc2c1 (stereo not given) | 3.67 (active)
102 | Cc1cc(C)c2c(n1)nn1c(N3CCN(c4cccc(Cl)c4)CC3)cc(C)nc21 | 2.17 (active)
103 | COc1ccccc1CNC(=O)Cn1cc2c(n1)CCCC2 | 1.13 (inactive)
104 | CC12CCC(C(=O)N(CCC#N)CCC#N)(CC1=O)C2(C)C (stereo not given) | 1.07 (inactive)
105 | Cc1ccc2[nH]c3c(c2c1)CN(C(=O)CN1CCN(c2ccccc2)CC1)CC3 | 1.21 (inactive)
106 | CCCCOC(=O)c1ccc(N2C(=O)CC(N3CCN(C/C=C/c4ccccc4)CC3)C2=O)cc1 (stereo not given) | 1.12 (inactive)
107 | CCn1c(=O)cc(SCC(=O)NCc2ccc3c(c2)OCO3)c2ccccc21 | 1.2 (inactive)
108 | CN(C(=O)c1ccccn1)c1nnc(-c2ccccn2)s1 | 3.72 (active)
109 | CC1(C)CC(=O)NC=C(c2ccccc2)C1 | 1.06 (inactive)
110 | COc1ccccc1NC1=NC(c2ccc(Cl)cc2)N=C(N)N1 (stereo not given) | 1.03 (inactive)
111 | COc1ccc(NC(=O)CN2CCN(S(=O)(=O)c3ccc(F)cc3)CC2)cc1Cl | 1.01 (inactive)
112 | COc1ccc(CN2CC(C(=O)NCCN3CCN(c4ccccc4F)CC3)CC2=O)cc1 (stereo not given) | 1.08 (inactive)
113 | CCOC(=O)N1CCN(C(=O)c2ccc3nc4cc(Cl)ccc4c(=O)n3c2)CC1 | 3.31 (active)
114 | CN1c2ccccc2-c2nc3ccccc3n2C1c1ccco1 (stereo not given) | 2.31 (active)
115 | CC(=O)Nn1cc2c(=O)n(C)c(=O)n(C)c2c1 | 1.03 (inactive)

From PubChem BioAssay AID709 (SRMLSC, 2007)
